PubChem BioAssay (NCATS)
Results filed as inconclusive are left out. The source made the active and inactive calls. Unless noted, calls follow the shape of the dose curve; as a rule, active = well fitted curve in the direction sought with a large enough effect; inconclusive = small, poorly fitted or top-dose-only effect, or another doubt; inactive = no such curve, though single readings can be large; an effect the other way counts as inactive or inconclusive.

Experiments:
[1] = target: Tyrosyl-DNA phosphodiesterase 1 (Homo sapiens) (UniProt Q9NUW8); assay: Confirmation Assay for Inhibitors of Tyrosyl-DNA Phosphodiesterase (TDP1) (AID 489007); conditions: recombinant human TDP1 enzymatic activity, dose-response; also: potency is read from the fitted curve at half-maximal effect; nearly all actives have a fitted effect of over 40% in size
How it was run: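 Recombinant human Tdp1 (1 nM final), expressed in E. coli, preincubated 15 min with compound. Then 15 nM 5'-biotin/3'-phosphotyrosine-FITC DNA substrate added for 5 min at room temperature. AlphaScreen beads (10 ug/ml) added for 10 min; cleavage gives signal loss.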

[2] = target: Guanine nucleotide-binding protein G(i) subunit alpha-1 (Homo sapiens) (UniProt P63096); assay: qHTS Assay for Inhibitors of RGS12 GoLoco Motif Activity (Green Fluorophore) (AID 879); conditions: Galphai1/FITC-RGS12 GoLoco peptide, fluorescence polarization; series mostly up to 57.1 µM;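 also: negative values mean loss of peptide binding seen as reduced polarization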
How it was run: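 Fluorescence polarization assay: 50 nM Gαi1 with 10 nM FITC-labeled RGS12 GoLoco peptide in 10 mM Tris pH 7.5, 150 mM NaCl, 0.1 mM GDP, 0.05% NP40, 10 min at room temperature with compound.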

[3] = qHTS Assay for Identification of Small Molecule Agonists for Thrombopoietin (TPO) Signaling Pathway (AID 917); conditions: TPO signaling pathway reporter cells, agonist qHTS, stimulated with TPO at its EC50; series mostly up to 38.5 µM
How it was run: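 Luminescence from a Glycoprotein IIb promoter–driven luciferase reporter served as read-out in murine Ba/F3 cells carrying the human TPO receptor. Cells, deprived of IL-3 overnight, received compounds with 26 pM TPO and were incubated 24 hrs at 37 C.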

[4] = target: Muscarinic acetylcholine receptor M1 (Rattus norvegicus) (UniProt P08482); assay: qHTS Assay for Antagonists of Acetylcholine Muscarinic M1 Receptor: Measurement of IP-One Response (AID 944); conditions: CHO-M1 cells, IP-One HTRF, antagonist mode; series mostly up to 46.1 µM; also: nearly all actives have a fitted effect of over 75% in size
How it was run: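 CHO cells stably expressing rat M1, pretreated 10 min with compound, then stimulated 30 min with carbachol at EC80 (200 nM) in LiCl-containing buffer pH 7.4; IP1 accumulation read by HTRF competition (665/620 nm).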

[5] = target: Pyruvate kinase (Leishmania mexicana) (UniProt Q27686); assay: qHTS Validation Assay for Inhibitors of Leishmania Mexicana Pyruvate Kinase (AID 945); conditions: purified L. mexicana pyruvate kinase, enzyme activity, E451W mutant enzyme; series mostly up to 57.5 µM
How it was run: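 LmPYK E451W 0.2 nM; 0.5 mM PEP, 0.1 mM ADP, 7 mM MgCl2, 50 mM KCl, imidazole pH 7.2, 0.01% Tween 20, 0.05% BSA; 1 h RT; PKLight luminescence; DMSO-normalized.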

[6] = target: Pyruvate kinase PKM (Homo sapiens) (UniProt P14618); assay: qHTS Assay for Activators of Human Muscle Pyruvate Kinase (AID 954; active = well fitted curve in the direction sought with a large enough effect, not every such curve was filed as active); conditions: purified human muscle pyruvate kinase, luciferase-coupled luminescence, 1 h; series mostly up to 57.5 µM
How it was run: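 Enzyme was run at intermediate activity so both inhibitors and activators could be detected. ATP formed from ADP and PEP by 0.1 nM human PKM2 during a 1 h room-temperature incubation was quantified by coupled luciferase luminescence.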

[7] = target: Alpha-galactosidase A (Homo sapiens) (UniProt P06280); assay: Counterscreen for Glucocerebrosidase Inhibitors: qHTS Assay for Human alpha-Galactosidase at pH 4.5 (AID 992); conditions: purified enzyme, fluorogenic substrate; series mostly up to 76.9 µM
How it was run: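 Read-out is 4-methylumbelliferone fluorescence (365 nm excitation, 440 nm emission) after a pH 10 NaOH/glycine stop. Reactions held 2 nM enzyme and 80 uM substrate at pH 4.5 for 20 min at room temperature.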

[8] = target: alpha-glucosidase (Oryza sativa, rice) (UniProt Q653V4); assay: Counterscreen for Glucocerebrosidase Inhibitors: qHTS Assay for Rice alpha-Glucosidase at pH 5.0 (AID 997); conditions: rice alpha-glucosidase enzyme activity; series mostly up to 76.9 µM
How it was run: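 Rice alpha-glucosidase (4 nM final) with 400 uM 4-methylumbelliferyl-alpha-D-glucopyranoside in citrate buffer pH 5.0, 20 min at room temperature, stopped at pH 10; fluorescence 365/440 nm, compounds 0.7 nM–77 uM, AC50 from Hill fits.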

[9] = target: DNA dC->dU-editing enzyme APOBEC-3G (Homo sapiens) (UniProt Q9HC16); assay: qHTS for inhibitors of Vif-A3G interactions: Validation (AID 588379); conditions: Vif-A3G protein interaction assay; series mostly up to 46.1 µM
How it was run: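 HeLa cells stably expressing Vif and A3G-eYFP, 700 cells/well, incubated overnight at 37 deg C, then exposed to compound overnight at 37 deg C. Inhibition of Vif-mediated degradation read as increased yellow fluorescence (Ex 488/Em 500-530) by laser-scanning cytometry.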

[10] = target: Dual specificity protein kinase CLK4 (Homo sapiens) (UniProt Q9HAZ1); assay: qHTS Assay for Inhibitors of CDC-like Kinase 4 (Kinase-Glo Assay) (AID 1770); conditions: recombinant Clk4, Kinase-Glo ATP depletion luminescence; series mostly up to 66.7 µM; also: nearly all actives have a fitted effect of over 65% in size
How it was run: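 Substrate mix (RS peptide 100 uM, ATP 1 uM) dispensed, compound pinned in, then Clk4 added to 25 nM final. Incubated 4.5 h at RT; Kinase-Glo reagent added, luminescence read after 5 min.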

[11] = target: Dual specificity protein kinase CLK4 (Homo sapiens) (UniProt Q9HAZ1); assay: qHTS Assay for Inhibitors of CDC-like Kinase 4 (ADP-Glo Assay) (AID 1771); conditions: recombinant CLK4, ADP-Glo luminescence; series mostly up to 80 µM; also: nearly all actives have a fitted effect of over 70% in size
How it was run: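 25 nM Clk4 with 100 uM RS repeat peptide and 1 uM ATP (final) in buffer with 2 mM MgCl2, 0.5 mM EGTA, 2.5 mM DTT, 0.01% Triton X-100; 1 h at room temperature; ADP-Glo luminescence for ADP formed.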

[12] = target: Dual specificity protein kinase CLK4 (Homo sapiens) (UniProt Q9HAZ1); assay: qHTS Assay for Inhibitors of CDC-like Kinase 4 (ADP-FP Assay) (AID 1795); conditions: Transcreener ADP fluorescence polarization; series mostly up to 50 µM;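 also: recombinant human CLK4 phosphorylating RS repeat peptide at 1 µM ATP; nearly all actives have a fitted effect of over 60% in size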
How it was run: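 Clk4 6.25 nM; RS peptide 100 uM; ATP 1 uM; 25 mM Tris pH 7.5, 10 mM MgCl2; 1 h reaction. ADP detected via antibody/orange tracer FP displacement; TG003 positive control.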

[13] = target: Rap guanine nucleotide exchange factor 3 (Homo sapiens) (UniProt O95398); assay: Confirmatory qHTS for antagonist of cAMP-regulated guanine nucleotide exchange factor 3 (EPAC1) (AID 1645880); conditions: EPAC1 Rap1B-BODIPY-GDP exchange, fluorescence; series mostly up to 115 µM; also: nearly all actives have a fitted effect of over 55% in size
How it was run: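 Nucleotide exchange uses 100 nM EPAC1, 250 nM RAP1B-BODIPY-GDP and 50 uM GDP, with compounds in a concentration-titration series. After 5 min at room temperature, fluorescence (480 nm ex/540 nm em) is read every 5 min for 30 min. Data are normalized to control ATA and DMSO.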

[14] = target: Rap guanine nucleotide exchange factor 3 (Homo sapiens) (UniProt O95398); assay: Confirmatory qHTS for agonist of cAMP-regulated guanine nucleotide exchange factor 3 (EPAC1) (AID 1645881); conditions: EPAC1 Rap1B BODIPY-GDP exchange fluorescence; series mostly up to 154 µM;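 also: EPAC1 catalysed release of BODIPY-GDP from Rap1B seen as fluorescence loss; nearly all actives have a fitted effect of over 75% in size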
[15] = target: Rap guanine nucleotide exchange factor 4 (Homo sapiens) (UniProt Q8WZA2); assay: Confirmatory qHTS for agonist of cAMP-regulated guanine nucleotide exchange factor 4 (EPAC2) (AID 1645884); conditions: EPAC2 GEF activity, Rap1B-BODIPY-GDP fluorescence; series mostly up to 154 µM;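 also: nucleotide exchange releases bodipy-GDP from Rap1 and this lowers its fluorescence; nearly all actives have a fitted effect of over 65% in size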
[16] = target: Rap guanine nucleotide exchange factor 4 (Homo sapiens) (UniProt Q8WZA2); assay: Confirmatory qHTS for antagonist of cAMP-regulated guanine nucleotide exchange factor 4 (EPAC2) (AID 1645885); conditions: EPAC2 Rap1B-BODIPY-GDP exchange fluorescence, biochemical; series mostly up to 114 µM; also: nearly all actives have a fitted effect of over 25% in size

Measured: Potency

Dual specificity protein kinase CLK4 (Homo sapiens), sequence (Q9HAZ1 whole entry, looked up): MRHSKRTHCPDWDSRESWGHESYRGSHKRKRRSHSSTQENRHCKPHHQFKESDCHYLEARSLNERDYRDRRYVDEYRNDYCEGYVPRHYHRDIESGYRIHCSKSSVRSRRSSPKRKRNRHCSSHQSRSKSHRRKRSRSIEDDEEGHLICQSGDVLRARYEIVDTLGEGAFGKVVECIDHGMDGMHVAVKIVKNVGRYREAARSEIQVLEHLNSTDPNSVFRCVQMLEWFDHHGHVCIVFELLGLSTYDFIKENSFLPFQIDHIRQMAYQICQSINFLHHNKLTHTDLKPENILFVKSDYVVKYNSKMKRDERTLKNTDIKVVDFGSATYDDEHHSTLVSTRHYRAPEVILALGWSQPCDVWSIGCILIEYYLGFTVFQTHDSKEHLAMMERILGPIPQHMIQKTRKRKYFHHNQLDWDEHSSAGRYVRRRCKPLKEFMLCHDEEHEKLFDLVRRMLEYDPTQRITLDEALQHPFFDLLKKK
Rap guanine nucleotide exchange factor 3 (Homo sapiens), sequence (O95398 whole entry, looked up): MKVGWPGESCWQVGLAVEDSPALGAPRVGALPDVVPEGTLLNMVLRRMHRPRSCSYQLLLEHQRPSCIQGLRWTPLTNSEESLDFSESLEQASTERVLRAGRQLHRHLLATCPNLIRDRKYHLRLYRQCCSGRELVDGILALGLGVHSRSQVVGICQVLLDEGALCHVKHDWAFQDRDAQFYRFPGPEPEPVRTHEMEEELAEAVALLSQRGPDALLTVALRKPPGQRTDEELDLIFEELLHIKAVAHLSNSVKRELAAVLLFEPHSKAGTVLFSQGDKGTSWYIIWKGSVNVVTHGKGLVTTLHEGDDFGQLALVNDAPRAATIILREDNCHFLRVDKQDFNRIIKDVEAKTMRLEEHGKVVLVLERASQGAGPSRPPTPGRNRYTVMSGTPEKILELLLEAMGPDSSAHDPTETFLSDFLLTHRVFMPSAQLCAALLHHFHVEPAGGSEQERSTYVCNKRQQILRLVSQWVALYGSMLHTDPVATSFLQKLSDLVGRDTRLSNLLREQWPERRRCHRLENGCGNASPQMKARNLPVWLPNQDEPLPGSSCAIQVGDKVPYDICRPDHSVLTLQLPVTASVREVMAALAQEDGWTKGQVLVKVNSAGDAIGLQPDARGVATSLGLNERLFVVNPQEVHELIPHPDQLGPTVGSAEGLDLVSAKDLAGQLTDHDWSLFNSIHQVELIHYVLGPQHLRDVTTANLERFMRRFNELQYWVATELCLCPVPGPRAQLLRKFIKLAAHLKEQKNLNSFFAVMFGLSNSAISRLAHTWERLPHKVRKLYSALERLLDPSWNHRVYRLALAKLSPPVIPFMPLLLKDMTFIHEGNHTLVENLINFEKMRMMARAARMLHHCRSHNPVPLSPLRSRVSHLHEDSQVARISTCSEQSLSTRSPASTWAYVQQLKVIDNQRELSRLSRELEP
Rap guanine nucleotide exchange factor 4 (Homo sapiens), sequence (Q8WZA2 whole entry, looked up): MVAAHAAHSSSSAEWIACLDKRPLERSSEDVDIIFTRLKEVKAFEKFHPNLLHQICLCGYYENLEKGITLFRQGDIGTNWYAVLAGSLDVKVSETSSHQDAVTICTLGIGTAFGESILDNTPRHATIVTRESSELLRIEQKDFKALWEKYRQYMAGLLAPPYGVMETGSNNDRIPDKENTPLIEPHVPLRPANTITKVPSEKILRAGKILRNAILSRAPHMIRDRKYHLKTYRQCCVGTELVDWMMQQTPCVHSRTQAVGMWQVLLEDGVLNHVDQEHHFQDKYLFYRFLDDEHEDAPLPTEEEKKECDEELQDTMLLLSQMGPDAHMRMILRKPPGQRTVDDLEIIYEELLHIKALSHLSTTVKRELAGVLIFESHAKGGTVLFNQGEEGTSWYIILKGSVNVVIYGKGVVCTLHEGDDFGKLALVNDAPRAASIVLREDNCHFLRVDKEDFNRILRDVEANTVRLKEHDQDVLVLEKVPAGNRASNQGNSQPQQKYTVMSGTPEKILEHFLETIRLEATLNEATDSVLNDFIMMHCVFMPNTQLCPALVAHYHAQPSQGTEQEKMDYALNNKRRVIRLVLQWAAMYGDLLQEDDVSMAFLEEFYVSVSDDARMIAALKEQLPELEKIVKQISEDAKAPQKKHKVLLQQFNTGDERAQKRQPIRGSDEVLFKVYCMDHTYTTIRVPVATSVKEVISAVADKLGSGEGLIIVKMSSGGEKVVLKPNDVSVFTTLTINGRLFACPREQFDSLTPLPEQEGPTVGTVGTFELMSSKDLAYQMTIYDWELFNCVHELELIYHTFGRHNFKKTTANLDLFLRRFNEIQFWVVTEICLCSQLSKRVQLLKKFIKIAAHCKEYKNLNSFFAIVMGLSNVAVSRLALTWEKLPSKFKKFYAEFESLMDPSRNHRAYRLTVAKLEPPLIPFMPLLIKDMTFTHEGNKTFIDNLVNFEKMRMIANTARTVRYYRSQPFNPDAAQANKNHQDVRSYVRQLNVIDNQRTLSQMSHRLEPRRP
Pyruvate kinase (Leishmania mexicana), sequence (Q27686 2-499 E452W): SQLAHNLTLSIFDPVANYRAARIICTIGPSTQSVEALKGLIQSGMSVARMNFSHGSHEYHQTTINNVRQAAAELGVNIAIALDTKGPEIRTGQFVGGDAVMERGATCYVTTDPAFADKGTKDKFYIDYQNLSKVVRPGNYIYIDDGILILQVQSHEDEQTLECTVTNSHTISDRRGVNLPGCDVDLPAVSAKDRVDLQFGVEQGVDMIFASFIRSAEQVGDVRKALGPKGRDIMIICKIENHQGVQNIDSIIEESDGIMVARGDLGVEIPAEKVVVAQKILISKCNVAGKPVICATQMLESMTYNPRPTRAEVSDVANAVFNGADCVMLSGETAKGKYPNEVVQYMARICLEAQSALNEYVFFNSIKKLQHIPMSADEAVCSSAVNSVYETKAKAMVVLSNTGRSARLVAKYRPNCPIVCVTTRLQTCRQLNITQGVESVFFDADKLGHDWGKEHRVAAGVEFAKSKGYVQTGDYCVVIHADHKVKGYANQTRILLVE
Tyrosyl-DNA phosphodiesterase 1 (Homo sapiens), sequence (Q9NUW8 whole entry, looked up): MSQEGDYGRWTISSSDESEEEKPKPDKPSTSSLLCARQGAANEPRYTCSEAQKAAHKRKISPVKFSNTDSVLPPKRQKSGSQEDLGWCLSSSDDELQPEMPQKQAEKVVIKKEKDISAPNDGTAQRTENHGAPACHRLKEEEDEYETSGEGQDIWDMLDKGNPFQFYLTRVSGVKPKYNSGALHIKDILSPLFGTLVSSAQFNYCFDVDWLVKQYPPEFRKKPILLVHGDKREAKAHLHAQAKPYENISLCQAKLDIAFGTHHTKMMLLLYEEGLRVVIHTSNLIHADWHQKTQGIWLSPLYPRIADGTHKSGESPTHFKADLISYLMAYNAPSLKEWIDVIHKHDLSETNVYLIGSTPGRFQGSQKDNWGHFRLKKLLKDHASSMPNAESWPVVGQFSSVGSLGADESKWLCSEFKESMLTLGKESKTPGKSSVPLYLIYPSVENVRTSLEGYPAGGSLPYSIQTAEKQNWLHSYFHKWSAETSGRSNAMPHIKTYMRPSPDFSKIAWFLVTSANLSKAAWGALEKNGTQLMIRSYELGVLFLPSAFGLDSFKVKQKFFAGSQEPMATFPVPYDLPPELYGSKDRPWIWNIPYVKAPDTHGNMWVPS
Alpha-galactosidase A (Homo sapiens), sequence (P06280 whole entry, looked up): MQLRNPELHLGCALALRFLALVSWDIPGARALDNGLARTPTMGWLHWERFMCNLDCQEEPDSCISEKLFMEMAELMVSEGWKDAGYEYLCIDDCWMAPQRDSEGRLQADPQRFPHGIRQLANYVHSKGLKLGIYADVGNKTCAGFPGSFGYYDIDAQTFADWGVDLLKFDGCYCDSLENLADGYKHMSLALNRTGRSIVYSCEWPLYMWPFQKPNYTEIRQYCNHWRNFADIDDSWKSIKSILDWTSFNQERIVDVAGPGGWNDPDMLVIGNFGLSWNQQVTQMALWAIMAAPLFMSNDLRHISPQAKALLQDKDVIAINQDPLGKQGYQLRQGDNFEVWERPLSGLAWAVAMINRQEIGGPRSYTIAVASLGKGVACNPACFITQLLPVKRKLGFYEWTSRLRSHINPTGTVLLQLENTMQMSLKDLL
Guanine nucleotide-binding protein G(i) subunit alpha-1 (Homo sapiens), sequence (P63096 whole entry, looked up): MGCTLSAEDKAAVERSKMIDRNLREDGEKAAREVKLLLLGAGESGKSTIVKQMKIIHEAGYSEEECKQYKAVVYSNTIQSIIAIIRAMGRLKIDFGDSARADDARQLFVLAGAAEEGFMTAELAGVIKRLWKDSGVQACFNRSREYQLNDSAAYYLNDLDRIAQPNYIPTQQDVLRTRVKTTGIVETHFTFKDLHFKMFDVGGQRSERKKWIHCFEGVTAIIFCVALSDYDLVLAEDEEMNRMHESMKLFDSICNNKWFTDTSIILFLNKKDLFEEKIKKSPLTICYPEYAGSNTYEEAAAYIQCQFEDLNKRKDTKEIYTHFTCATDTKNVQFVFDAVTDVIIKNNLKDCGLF
DNA dC->dU-editing enzyme APOBEC-3G (Homo sapiens), sequence (Q9HC16 whole entry, looked up): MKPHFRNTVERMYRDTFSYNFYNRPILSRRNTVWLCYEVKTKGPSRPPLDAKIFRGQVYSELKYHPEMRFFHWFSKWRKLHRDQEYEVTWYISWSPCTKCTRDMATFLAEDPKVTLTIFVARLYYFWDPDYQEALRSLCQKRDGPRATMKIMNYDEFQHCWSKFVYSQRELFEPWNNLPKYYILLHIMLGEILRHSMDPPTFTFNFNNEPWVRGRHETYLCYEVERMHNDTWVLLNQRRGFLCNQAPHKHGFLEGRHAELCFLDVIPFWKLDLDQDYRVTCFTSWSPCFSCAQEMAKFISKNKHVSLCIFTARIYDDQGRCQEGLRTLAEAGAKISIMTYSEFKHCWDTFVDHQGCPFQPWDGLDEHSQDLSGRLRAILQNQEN

CN(C)C(=O)c1ccc(-c2cncnc2NCc2cccs2)cc1
active: [1] 1780 nM

Cn1cc(C(F)(F)F)nc1-c1ccc(OC[C@@H](O)CNCCOc2ccc(O)c(C(N)=O)c2)cc1
inactive: [2] | [3] | [4] | [5] | [6] | [7] | [8] | [9]

COc1cccc(Nc2ncc3nc(-c4cn(C)c5ccccc45)c(=O)n(C[C@H]4CCCO4)c3n2)c1
inactive: [10] | [11] | [12] | [13] | [14] | [15] | [16]
